Screens (PubChem BioAssay)
CYP2C19 act: increases human CYP2C19 enzyme activity; recombinant CYP2C19, luciferin-H EGE luminescence; stronger effect = higher value; 0 = fully inhibited enzyme, 1 = untreated enzyme; activation factor at 5 µM; 96,000 tested, under 10 active;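 active = activation factor of at least 2 at 5 µM in the primary screen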
CYP2C9 inh: inhibitors of human CYP2C9 | CYP2C9 Supersomes, luciferin-H conversion, luminescence | P11712 | hit rate 20% among 96,000 | AID 777 | inhibition, % at 5 µM;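 active = blocking of liver enzyme CYP2C9 beyond about 50% at 5 µM, limit read from the data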
D1 allo mod: D1 dopamine receptor (human) allosteric modulation. P21728. HEK293 D1, CRE-luciferase, dopamine EC30 potentiation; actives deviate in either direction. B-score at 10 µM. hit rate 5.9% among 58,000. AID 641;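 active = luminescence count or its row- and column-corrected plate score outside the 99.7% band of the plate's sample wells, on either side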
Target sequence (P21728 whole entry, looked up): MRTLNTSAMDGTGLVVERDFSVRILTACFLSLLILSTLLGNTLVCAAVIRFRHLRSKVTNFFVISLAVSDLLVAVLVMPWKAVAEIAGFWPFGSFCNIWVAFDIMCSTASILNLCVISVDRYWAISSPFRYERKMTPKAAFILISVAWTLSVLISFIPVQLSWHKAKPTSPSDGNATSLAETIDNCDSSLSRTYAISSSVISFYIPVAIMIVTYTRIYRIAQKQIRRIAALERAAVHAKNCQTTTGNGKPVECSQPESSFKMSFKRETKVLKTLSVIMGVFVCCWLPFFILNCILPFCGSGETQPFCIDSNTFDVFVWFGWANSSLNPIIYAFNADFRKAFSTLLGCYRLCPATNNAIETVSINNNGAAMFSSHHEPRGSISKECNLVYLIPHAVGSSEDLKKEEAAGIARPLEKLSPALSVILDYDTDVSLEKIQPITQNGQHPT
CYP2C19 inh: inhibitors of human CYP2C19; CYP2C19 Supersomes, luciferin-H EGE luminescence, 30 min; hit rate 21% among 96,000; inhibition, % at 5 µM; P33261;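 active = CYP2C19 inhibition above a set limit at 5 µM in the primary screen, cut at about 50% in these data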
CYP2C9 activ: activators of human CYP2C9; hit rate 1.4% among 96,000; AID 1024; P11712; activation factor at 5 µM; recombinant CYP2C9, luciferin-H conversion, luminescence; stronger effect = higher value; factor 1 = untreated enzyme, 0 = blocked;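 active = activation factor of 2 or more for CYP2C9 at a 5 µM dose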
DAT uptake mod: human DAT dopamine uptake with cocaine, either direction. B-score at 10 µM. hit rate 1.3% among 110,000. LLC-PK1 hDAT cells, [14C]-dopamine uptake with cocaine IC80; actives deviate in either direction. Q01959;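 active = Z score or B-score, a plate-position-corrected score, falls beyond the plate's 99.7% confidence bounds, in either direction; inactive = both scores lie inside the 99.7% bounds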
A number is an active result; – = inactive; · = no result shown. An excerpt weighted towards active compounds, which were near 28% of everything screened.

SMILES	CYP2C19 act	CYP2C9 inh	D1 allo mod	CYP2C19 inh	CYP2C9 activ	DAT uptake mod
COc1cc(OC)c(NC(=O)CCc2nc(-c3cccs3)no2)cc1Cl	–	62	–	92	–	–
Cc1cc(C(=O)Nc2nc3c(s2)CCCC3)cs1	–	–	-5	–	–	–
CC1(C)CC(CC(=O)O)(c2ccccc2)CCO1 (stereo not drawn)	–	–	–	–	–	–
O=C(NCCN1CCOCC1)c1ccc2c(c1)N(Cc1ccccc1F)C(=O)CS2	–	–	–	–	–	·
CCOC(=O)c1[nH]c2ccccc2c1NC(=O)c1ccc(Br)o1	·	·	·	·	·	–
O=C(NCc1cccnc1)c1noc2c1CCCCC2	–	–	–	90.4	–	–
CCn1c(SCC(=O)Nc2nc3ccc(OC)cc3s2)nc2c1c(=O)n(C)c(=O)n2C	–	62	–	–	–	–
CCCCCCOc1ccc(-c2ccc(C#N)cn2)cc1	–	–	·	–	–	–
CCN(CC)C(=O)CSc1nnc(CCCCCNC(=O)OC(C)(C)C)o1	–	–	–	–	–	–
Cc1ccc(-c2csc3ncnc(Sc4nnc(CN5CCCCCC5=O)o4)c23)cc1	–	83.1	–	51.8	–	–
CCn1c(Oc2ccc(Oc3ncc(Cl)cc3Cl)cc2)nc2c1c(=O)n(C)c(=O)n2C	·	·	–	·	·	·
CCOC(=O)N1CCC(N2C(=O)c3ccccc3C2Nc2ccc(C)cc2)CC1 (stereo not drawn)	–	–	·	–	–	–
Cc1cc(Cl)c(S(=O)(=O)Nc2ccc3c(c2)OCO3)cc1OCC(=O)NC1CCCCC1	–	62	·	79	–	–
Cn1c(=O)oc2cc(S(=O)(=O)N3CCCC(C(=O)N4CC=C(c5ccccc5)CC4)C3)ccc21 (stereo not drawn)	–	–	–	72.1	–	·
CC1=C(C(=O)OCc2ccccc2)C(c2ccccc2OS(=O)(=O)c2ccc(C)cc2)NC(=O)N1CCCC(=O)O (stereo not drawn)	·	·	·	·	·	2.5
CC(C)Cc1cc(C(=O)Nc2c(F)cc(F)cc2Br)no1	–	–	–	68	–	6.5
CC1CN(Cc2cc(=O)[nH]c(C(C)C)n2)CC(C)O1 (stereo not drawn)	–	–	·	–	–	–
c1ccc(Cn2nnnc2C(c2ccccn2)N2CCN(c3ccccc3)CC2)cc1 (stereo not drawn)	–	–	·	61.3	–	–
Cc1c(C(=O)N2CCOCC2)[nH]c2c1C(=O)CC(c1ccccc1Cl)C2 (stereo not drawn)	–	–	–	–	–	–
COc1ccc2c(c1OC)C(=O)OC2CC(=O)c1ccc(N(C)C)cc1 (stereo not drawn)	–	–	–	–	–	–
C=CCNc1nc(SC)nc2ccsc12	–	–	·	–	2.3	–
Cc1ccc(N2C(=O)N(CC(=O)NCc3ccc(Cl)cc3)C(=O)C2C)cc1 (stereo not drawn)	–	–	·	74	–	–
O=C(Nc1ccon1)C(Sc1ccccc1)c1ccccc1 (stereo not drawn)	–	86.2	·	91.7	–	–
CCOc1cc(NC(=S)NCc2ccco2)c(OCC)cc1NC(C)=O	–	–	·	–	–	–
CNc1ccccc1C(=O)OCC(C)=O	·	·	·	·	·	–
SMILES	CYP2C19 act	CYP2C9 inh	D1 allo mod	CYP2C19 inh	CYP2C9 activ	DAT uptake mod
C=CCC(CC=C)(NC(=O)c1ccccc1C)c1ccccc1	–	–	·	50.8	–	–
Cc1ccccc1CN1CCN(S(C)(=O)=O)CC1	·	·	·	·	·	–
C=CCn1c(SCc2c(C)noc2C)nc2cc(C(=O)O)ccc2c1=O	·	·	–	·	·	–
Cc1ccccc1NC(=O)C(=O)NCc1ccccn1	–	–	·	89	–	–
c1ccc(CN2CCN(c3nc4ccccc4n4cnnc34)CC2)cc1	–	–	–	–	–	–
COc1cccc(Nc2cc(C)nc3ccccc23)c1	·	·	–	·	·	–
O=C(CCn1cccc1)NCCc1ccc(Cl)cc1	–	–	–	58.9	–	–
COc1ccccc1NC(=O)c1ccccc1-c1nc(-c2ccccc2OC)no1	–	78	–	64	–	–
COc1ccc(CCNC(=O)c2oc3ccc(S(=O)(=O)N4CCOCC4)cc3c2C)cc1OC	–	73	·	–	–	–
CC1(C)CC(=O)N(CC(=O)NCc2ccc(F)cc2)c2ccccc2S1(=O)=O	–	–	–	62	–	–
CCCCCn1c(SCc2cccc(C)c2)nc2c1c(=O)[nH]c(=O)n2C	·	·	–	·	·	–
O=C(NCc1cccnc1)c1ccc(S(=O)(=O)N2CCCCC2)cc1	–	–	·	61.3	–	–
Cc1cc(C(F)(F)F)c2c(N)c(C(=O)Nc3cc(C)on3)sc2n1	–	–	–	–	–	–
Cc1ccc(C)c(CN2C(=O)C(C)Oc3ccc(C)cc32)c1 (stereo not drawn)	–	–	–	–	–	–
CCOC(=O)N1CCC(NC(=O)c2ccc3nc4ccccc4c(=O)n3c2)CC1	–	–	·	–	–	·
Cc1ccc2c(c1)CCCN2C(=O)c1ccoc1C	–	–	–	63	–	–
CCCCNC(=O)c1onc(CSc2ccc(Cl)cc2)c1C(=O)O	–	86.5	·	–	–	–
Nc1nc(SCc2c(Cl)cccc2Cl)n[nH]1	–	–	·	–	–	–
COCc1nc(-c2cc(Br)ccc2OC)no1	–	–	–	–	–	2.9
O=C(Nc1ccc(Cc2ccncc2)cc1)c1ccco1	–	98	–	96	–	–
Cc1ccc(NC(=O)C2CCCN(S(=O)(=O)c3cnc[nH]3)C2)cc1F (stereo not drawn)	–	86.6	–	93.9	–	–
CCN(CC)S(=O)(=O)c1ccc(NS(=O)(=O)c2ccc(F)cc2)cc1	–	85.8	·	–	–	–
COc1ccccc1CCNC(=O)c1ccc(C)o1	–	–	–	68	–	–
CCCNC(=O)C1(CC2CC(c3ccccc3)=NO2)CCN(C(=O)C2(C)CC2)CC1 (stereo not drawn)	·	·	·	·	·	–
Cc1ccsc1C(=O)OCC(=O)Nc1sccc1C(N)=O	–	–	–	–	–	–
O=C1N[C@@H](Cc2cn(S(=O)(=O)c3c(F)c(F)c(F)c(F)c3F)c3ccccc23)C(=O)N[C@H]1Cc1ccccc1	·	·	·	·	·	–
O=C(O)c1ccccc1-c1ccccc1C(=O)NCc1ccco1	–	–	–	–	–	–
Cc1c(C(=O)NCc2ccc3c(c2)OCO3)oc2ccc(S(=O)(=O)N3CCCCC3)cc12	–	58.6	–	–	–	–
Cc1ccc(O)c(C(=O)c2coc(=N)c(C(=O)NC(C)C)c2)c1	–	–	·	–	–	–
Cc1cc(C)nc(SCCn2c(N3CCCCC3)nc3c2c(=O)n(C)c(=O)n3C)n1	–	–	·	–	–	–
